Shown are actives, neighbours in structure and some others; about 2.3% of the full set was active somewhere.
PP5 primary: PP5 (human) phosphatase inhibition; P53041; AID 1987; 0.18% of 320,000 active; purified PP5c, OMFP substrate fluorescence; inhibition, % at 6.7 µM;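 active = inhibition above the campaign's mean inhibition across all tested compounds plus 3 SD, cut at about 9.5% in these data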;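 also: 0% = DMSO only and 100% = 100 µM cantharidin control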
MsrA inh: bovine MsrA inhibition | AID 651718 | 0.75% of 360,000 active | inhibition, % at 15.5 µM | purified bovine MsrA, absorbance read-out;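 also: 0% = vehicle wells with enzyme and 100% = reference inhibitor wells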
EBNA-1 inhibitor: blocks EBNA-1 binding to DNA; 0.34% of 300,000 active; EBNA-1 DNA binding, fluorescence polarization; inhibition, % at 14.8 µM; in the data active = inhibition above about 28%
bovine MsrA act: bovine methionine sulfoxide reductase A activation | purified bovine MsrA, absorbance read-out | 0.3% of 360,000 active | AID 602163 | activation, % at 10.6 µM; in the data active = activation above about 7.5%;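 also: 0% = vehicle and 100% = reference activator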
PP1 counter: blocks human PP1-alpha phosphatase, a PP5 counter-screen; P62136; purified PP1alpha, OMFP fluorescence; inhibition, % at 6.7 µM; 0.9% of 320,000 active;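 active = inhibition above the mean inhibition of all tested compounds plus 3 SD, computed separately for each screening campaign, cut at about 15% in these data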
Target sequence (P62136 whole entry, looked up): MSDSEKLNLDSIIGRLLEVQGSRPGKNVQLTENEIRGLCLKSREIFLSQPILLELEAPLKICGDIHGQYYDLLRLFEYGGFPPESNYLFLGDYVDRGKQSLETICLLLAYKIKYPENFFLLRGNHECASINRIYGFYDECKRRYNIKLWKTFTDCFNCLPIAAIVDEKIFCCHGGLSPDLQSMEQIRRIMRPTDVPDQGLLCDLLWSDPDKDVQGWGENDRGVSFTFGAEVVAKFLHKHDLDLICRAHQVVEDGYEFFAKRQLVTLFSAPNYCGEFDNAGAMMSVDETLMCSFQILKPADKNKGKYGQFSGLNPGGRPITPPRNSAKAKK
ZTA DNA inh: ZTA (EBV) inhibition in EBNA-1 counter-screen; ZTA-DNA binding, fluorescence polarization; inhibition, % at 11 µM; 0.15% of 320,000 active; P03206; AID 2234; in the data active = inhibition above about 33%
Target sequence (P03206 whole entry, looked up): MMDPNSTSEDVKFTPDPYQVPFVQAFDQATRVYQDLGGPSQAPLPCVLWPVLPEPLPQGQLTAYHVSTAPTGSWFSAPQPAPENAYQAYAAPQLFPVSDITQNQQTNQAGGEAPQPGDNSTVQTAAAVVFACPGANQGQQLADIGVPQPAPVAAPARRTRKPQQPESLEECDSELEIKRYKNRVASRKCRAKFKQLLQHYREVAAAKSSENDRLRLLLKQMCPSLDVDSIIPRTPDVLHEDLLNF
PP1 confirm: confirmation of human PP1 phosphatase inhibitors | shares compounds with PP1 counter | purified PP1alpha, OMFP substrate fluorescence | inhibition, % at 6.7 µM | 52% of 1,900 active | AID 2358;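 active = mean PP1 inhibition above a set limit taken from the earlier primary screen, cut at about 15% in these data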
PP5 inh counter: PP5 phosphatase inhibition, counter-screen for PP1 inhibitors | purified PP5c, OMFP fluorescence | shares compounds with PP1 counter | inhibition, % at 6.7 µM | 4% of 1,900 active;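 active = mean PP5 inhibition over triplicate wells above about 9.5% taken from the earlier PP1 screen, limit read from the data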
MsrA act confirm: bovine methionine sulfoxide reductase A activation confirmed. purified bovine MsrA, absorbance read-out. shares compounds with bovine MsrA act. 12% of 1,000 active. activation, % at 10.6 µM. AID 602270; in the data active = activation above about 4%;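 also: enzyme coupled to thioredoxin and thioredoxin reductase with NADPH; 0% = vehicle wells and 100% = reference activator wells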
MsrA inh confirm: bovine MsrA inhibition, confirmed | shares compounds with MsrA inh | purified bovine MsrA, absorbance read-out | inhibition, % at 15.5 µM | 41% of 2,300 active;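 also: coupled to thioredoxin reductase with NADPH and selenocystamine and DMSO as substrate; 0% = vehicle only and 100% = full effect of reference inhibitor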
* marks the source's active call; other numbers are inactive results; . = no result shown. Rule as the data show it, unless noted: active = inhibition above about 4.5%; inactive = the rest.

SMILES | PP5 primary | MsrA inh | EBNA-1 inhibitor | bovine MsrA act | PP1 counter | ZTA DNA inh | MsrA inh confirm | others
CN(C)c1ccc(/C=C2/C(=O)NC(=O)N(CCc3ccc(F)cc3)C2=O)cc1 | 4.3 | 3.7 | 2.1 | -4.1 | 3.1 | 1.8 | .
Cn1c(O)c(C=Nc2ccccc2)c(=O)n(C)c1=O | -0.2 | 5.1* | 14.3 | -6.2 | 0.4 | 7.6 | 4.8*
CCC(=NCc1ccc(F)cc1)c1c(O)n(C)c(=O)n(C)c1=O | -0.6 | 0.1 | 6.0 | 0.8 | -3.8 | 1.5 | .
C[C@]12CC[C@@H](O)C[C@@H]1CC[C@@H]1[C@@H]2CC[C@]2(C)C(=O)[C@H](O)C[C@@H]12 | . | . | . | 18.9* | . | . | . | MsrA act confirm=-1.2
CC(=O)c1ccc2c(c1)C1C(Cl)C(Sc3ccccc3[N+](=O)[O-])CC1C(c1ccccc1)N2 (stereo not given) | 1.4 | 0.5 | -5.2 | -11.4 | 9.3 | 4.4 | .
CCOc1ccccc1-n1c(O)c(C=NCCCn2ccnc2)c(=O)[nH]c1=O | -0.3 | -0.9 | 0.3 | -0.5 | -6.7 | 12.3 | .
CN(C)c1ccc(/C=C2\C(=O)NC(=O)N(Cc3ccc(F)cc3)C2=O)cc1 | -0.8 | 4.9* | 4.1 | -3.4 | -4.2 | -3.7 | 4.6*
CNc1ccc2nc3ccccc3[n+](C)c2c1 | 5.3 | -0.6 | 45.5* | 91.7* | 3.2 | 83.4* | . | MsrA act confirm=73.9*
Cc1cccc(-n2c(O)c(C=NCCN3CCNCC3)c(=O)[nH]c2=S)c1 | 2.1 | 2.4 | 2.5 | -2.8 | 4.0 | -7.1 | .
O=C1NC(=O)C(=Cc2ccc(N3CCOCC3)cc2)C(=O)N1 | -2.5 | 6.0* | 5.6 | -2.6 | 2.2 | 4.7 | 3.1
COC(=O)C1=C(c2ccc(S(C)(=O)=O)cc2)C[C@@H]2CC[C@H]1N2C(=O)NCc1ccc(C(F)(F)F)cc1 | -0.7 | 0.3 | 1.1 | 4.6 | -5.2 | 9.5 | .
c1ccc2[nH]c(CCNC3CCCCC3)nc2c1 | -1.9 | 0.2 | 5.7 | 7.8* | -4.1 | -4.7 | . | MsrA act confirm=-1.0
CC(C)c1ccc(-n2c(O)c(C=NC(CCS(C)=O)C(=O)O)c(=O)[nH]c2=S)cc1 (stereo not given) | -1.6 | 5.1* | -7.5 | -4.3 | -5.8 | 0.6 | 4.3
COc1ccc(C(c2nnnn2-c2ccc3c(c2)OCCO3)N2CCC3(CC2)C(=O)NCN3c2ccccc2)cc1 (stereo not given) | . | 1.0 | . | -1.3 | . | . | .
Cc1ccc(/C=C2/C(=O)NC(=O)N(CC3CCCO3)C2=O)s1 (stereo not given) | -0.2 | -1.6 | 7.1 | -2.6 | -0.1 | -5.8 | .
Clc1ccc(CSC(Cn2ccnc2)c2ccc(Cl)cc2Cl)cc1 (stereo not given) | 5.4 | -1.6 | -5.5 | 0.8 | 26.5* | -0.6 | . | PP1 confirm=20.1*;PP5 inh counter=3.2
OC[C@@H](O)CCl | 0.0 | . | -7.6 | . | -0.8 | -22.7 | .
CN(C)c1ccc(C(=O)c2ccc(N(C)C)cc2)cc1 | 0.9 | 5.0* | 18.0 | -7.8 | -0.1 | -2.3 | 3.5
c1ccc(Cn2ccnc2)cc1 | -0.5 | -1.3 | -3.6 | -2.3 | -3.1 | -6.8 | .
CCOC(=O)c1c(N)n(CCCOC(=O)c2ccco2)c2nc3ccccc3nc12 | 2.3 | 0.8 | -15.8 | 11.1* | -5.2 | -0.9 | . | MsrA act confirm=0.8
Clc1ccc(COC(Cn2ccnc2)c2ccc(Cl)cc2Cl)cc1 (stereo not given) | 2.1 | -1.1 | -6.0 | 1.9 | 29.0* | -14.7 | . | PP1 confirm=19.8*;PP5 inh counter=1.7
COc1cc(N2CCOCC2)ccc1C=C1C(=O)NC(=O)NC1=O | 1.9 | 3.5 | -2.5 | -6.5 | -6.1 | 6.8 | .
c1ccc2c(CCNC3CCCCC3)c[nH]c2c1 | 2.1 | 0.2 | -7.2 | -3.0 | 0.1 | -17.9 | .
CCCC(=O)NC1=C(N2CC2)C(=O)C(NC(=O)CCC)=C(N2CC2)C1=O | . | 4.7* | . | -2.5 | . | . | 0.8
CCn1c(C)c(C(=O)Nc2ccc(OC)cc2)c2cc(OC)ccc21 | 0.5 | -1.5 | 7.9 | -2.5 | -1.4 | 0.6 | .
SMILES | PP5 primary | MsrA inh | EBNA-1 inhibitor | bovine MsrA act | PP1 counter | ZTA DNA inh | MsrA inh confirm | others
CCc1cc(=O)[nH]c(SCCCF)n1 | 0.5 | 0.2 | 0.3 | -5.0 | -4.0 | -4.0 | .
N/C(=N/[N+](=O)[O-])N1CCN(C(=O)Oc2ccc([N+](=O)[O-])cc2)CC1 | 1.5 | 3.8 | 5.4 | -2.2 | 0.2 | 1.9 | .
CCCCn1c(O)c(/C=N/N2CCCCC2c2cccnc2)c(=O)[nH]c1=S (stereo not given) | -0.5 | 1.1 | 7.4 | -3.5 | -1.8 | 20.4 | .
CC(C)=CCN1CC[C@@]2(C)c3cc(O)ccc3C[C@@H]1C2C (stereo not given in full) | . | 0.0 | . | -0.7 | . | . | .
O=C(NN=Cc1ccc(N(CCCl)CCCl)cc1)c1cccnc1 | . | 5.2* | . | -5.6 | . | . | 4.3
CS(=O)(=O)c1ccc(C(=O)N2CCC(C(=O)O)(c3ccccc3)CC2)cc1 | -0.3 | -0.3 | 1.7 | -2.5 | -0.2 | 19.3 | .
C=C1C(=O)[C@@]23C[C@H]4[C@@H]5[C@@]6(C)CCC[C@@]57[C@@H]2[C@@H](O)[C@@H]1C[C@H]3[C@H]7N4C6 | 1.8 | 0.1 | -2.9 | 25.8* | -7.3 | 5.6 | . | MsrA act confirm=17.0*
CCCC(=O)Nc1ccc(N2CCN(CC)CC2)c(Cl)c1 | 3.2 | 0.5 | 1.7 | -0.6 | 3.2 | 15.5 | .
COC(=O)C1=C(c2ccc(F)cc2OCc2ccccc2)C[C@@H]2CC[C@H]1N2C(=O)N1CCC(O)(c2ccc(Cl)cc2)CC1 | . | 1.9 | . | -4.0 | . | . | .
COc1cc2c(cc1O)CC1c3c(cc(O)c(OC)c3-2)CCN1C (stereo not given) | 3.5 | 9.7* | -1.0 | -0.7 | -7.1 | -6.7 | 9.5*
BrCC(Br)C1CCC(Br)C(Br)C1 (stereo not given) | 2.2 | -0.3 | . | -5.0 | 1.9 | -17.2 | .
CNC(=S)N1CCN(CCN=Cc2c(O)n(-c3ccc(C)cc3)c(=S)[nH]c2=O)CC1 | -1.7 | 4.7* | 7.5 | -5.8 | -2.1 | 6.7 | 2.7
O=C(NN=Cc1ccc(N(CCCl)CCCl)cc1)c1cccc([N+](=O)[O-])c1 | . | 1.0 | . | -3.9 | . | . | .
C=CCn1c(O)c(/C=N/N2CCCCC2c2cccnc2)c(=O)[nH]c1=S (stereo not given) | -1.5 | 5.8* | 3.6 | -4.6 | -4.6 | 3.7 | 4.2
O=C(O)c1cccc(NC(=O)N2C[C@H]3C[C@@H](C2)c2cccc(=O)n2C3)c1 | 2.8 | -0.6 | -15.4 | 8.9* | -2.8 | -1.2 | . | MsrA act confirm=-3.5
COc1ccc(CNC(=O)CCC(=O)N2C[C@H]3C[C@H](C2)c2cccc(=O)n2C3)cc1 | -0.1 | 0.3 | 6.7 | -2.0 | -4.3 | 7.5 | .
Cc1cc(N(CCCl)CCCl)ccc1/C=N/NC(=O)c1ccco1 | 3.5 | 4.8* | -12.8 | -13.4 | -0.9 | -9.2 | 2.8
CC(C)c1cccc(C(C)C)c1OCCn1ccnc1 | 2.0 | 0.4 | -3.3 | 14.1* | 1.6 | 2.7 | . | MsrA act confirm=-1.9

Screening data deposited in PubChem by The Scripps Research Institute Molecular Screening Center.
